This passage reports outcome and AC50 results from PubChem BioAssay (EPA / NIEHS).

Calls of active or inactive are those of the source. Rule for the calls: active = hit-call score of the fitted dose curve at least 0.9, where 1 is the maximum; inactive = score below 0.9.

A short description of assay [1]: ATG_GRE_CIS: Attagene CIS-FACTORIAL HepG2 Assay for human Glucocorticoid Response Elements (GRE) (AID 2282947). The following applies: HepG2 GRE cis-reporter, Attagene multiplex mRNA; actives raise or lower the signal. The essentials: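 Read-out: fluorescent reporter-transcript fragments separated by capillary electrophoresis after RT-PCR. Transiently transfected HepG2 cells carrying cis-element-driven reporter units were dosed for 24 h; gain or loss of signal fitted against DMSO control.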

Assay [2] is described as follows: ATG_ISRE_CIS: Attagene CIS-FACTORIAL HepG2 Assay for human Interferon Regulatory Factor 1 (IRF1) binding to an Interferon-Stimulated Response Element (ISRE) (AID 2282948). The following applies: HepG2 ISRE cis-reporter (Attagene), mRNA transcription readout; actives raise or lower the signal. Put shortly: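 Multiplexed mRNA reporter readout in human liver HepG2 cells: cis-element-driven reporters transfected, compound added for 24 h, transcripts amplified, fluorescently labelled and sized by capillary electrophoresis; curve fitting bidirectional against DMSO.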

Assay [3] in a line: ATG_M_32_CIS: Attagene CIS-FACTORIAL HepG2 Assay for M32 Transcription Factor (Internal Marker) (AID 2282949).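 Note: background control marker of the multiplexed CIS panel rather than a real target.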 Particulars: HepG2 Attagene cis-factorial M32 reporter, mRNA; actives raise or lower the signal. The essentials:
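Using DMSO as baseline, bidirectional curve fits were applied to reporter mRNA signals. These came from transiently transfected HepG2 cells exposed for 24 h, with RNA analysed by RT-PCR, FAM primer extension, HpaI digestion and CE.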

A short description of assay [4]: ATG_M_06_CIS: Attagene CIS-FACTORIAL HepG2 Assay for M06 Transcription Factor (Internal Marker) (AID 2282950). Particulars: HepG2 Attagene CIS-FACTORIAL M06 internal marker reporter; actives raise or lower the signal. The essentials:
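One of many multiplexed endpoints: HepG2 reporter mRNA after 24 h dosing, detected by RT-PCR and capillary electrophoresis fluorescence; gain or loss of signal analysed against DMSO.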

Assay [5] has as its target Hypoxia-inducible factor 1-alpha (Homo sapiens) (UniProt Q16665). The assay is described as follows: ATG_HIF1a_CIS: Attagene CIS-FACTORIAL HepG2 Assay for human Hypoxia Inducible Factor 1 (HIF1A) (AID 2282951). Particulars: HepG2 Attagene cis-factorial HIF1a reporter transcription; actives raise or lower the signal. The essentials:
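RT-PCR/capillary electrophoresis fluorescence readout of reporter transcripts from endogenous-TF-driven cis elements in transfected HepG2 cells, 24 h exposure; activity fitted in both directions against DMSO controls.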

Assay [6] addresses Hepatocyte nuclear factor 6 (Homo sapiens) (UniProt Q9UBC0). The assay is described as follows: ATG_HNF6_CIS: Attagene CIS-FACTORIAL HepG2 Assay for human Hepatocyte Nuclear Factor 6 (HNF6) (AID 2282952). Particulars: HepG2 Attagene cis-factorial HNF6 reporter transcription; actives raise or lower the signal. Put shortly: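 Using cis-element reporters in HepG2 liver cells, the assay tracks endogenous factor-driven transcription 24 h post-dosing. Signal comes from 6-FAM-labelled, HpaI-digested RT-PCR fragments, with gain or loss scored against DMSO.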

The target in assay [7] is Heat shock factor protein 1 (Homo sapiens) (UniProt Q00613). As to the kind of experiment: ATG_HSE_CIS: Attagene CIS-FACTORIAL HepG2 Assay for human Heat Shock Transcription Factor 1 (HSE) (AID 2282953). The following applies: HepG2 HSE cis-reporter, Attagene RNA transcription; actives raise or lower the signal. The essentials:
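Using HepG2 with transfected cis-driven reporter constructs, compound effects on endogenous factor activity are scored as reporter mRNA change at 24 h. Detection: RT-PCR, HpaI digestion, capillary electrophoresis; bidirectional fitting to DMSO.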

The nature of assay [8]: ATG_MRE_CIS: Attagene CIS-FACTORIAL HepG2 Assay for human Metal Responsive Element (MRE) (AID 2282954). The following applies: HepG2 MRE cis-reporter transcription, Attagene multiplex; actives raise or lower the signal. Put shortly:
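RT-PCR/capillary electrophoresis readout of reporter mRNA, 24 h post-dosing, in HepG2 cells transfected with multiplexed cis-regulated reporter constructs. Gain or loss of signal fitted bidirectionally against DMSO baseline.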

A short description of assay [9]: ATG_PBREM_CIS: Attagene CIS-FACTORIAL HepG2 Assay for human Phenobarbital-responsive Enhancer Module (PBREM) (AID 2282955). The following applies: HepG2 PBREM cis-reporter, Attagene multiplexed transcription; actives raise or lower the signal. The essentials: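 Reporter mRNA read by RT-PCR, 6-FAM primer extension, HpaI digestion and capillary electrophoresis. Transfected HepG2 cells, 24 h compound exposure. Gain or loss of signal fitted bidirectionally relative to DMSO baseline.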

The target in assay [10] is Paired box protein Pax-6 (Homo sapiens) (UniProt P26367). As to the kind of experiment: ATG_Pax6_CIS: Attagene CIS-FACTORIAL HepG2 Assay for human Paired Box 6 (PAX6) (AID 2282956). The following applies: HepG2 CIS-FACTORIAL PAX6 reporter transcription, RNA readout; actives raise or lower the signal. The essentials: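 Fluorescent RT-PCR products separated by capillary electrophoresis report PAX6-linked promoter mRNA in HepG2 cells 24 h post-dose. Curves fitted bidirectionally, DMSO as negative control.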

Assay [11] in a line: ATG_PXRE_CIS: Attagene CIS-FACTORIAL HepG2 Assay for human Pregnane X Receptor Element (PXRE) (AID 2282957). The following applies: HepG2 Attagene CIS-FACTORIAL PXRE reporter, mRNA; actives raise or lower the signal. Put shortly:
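Using HepG2 transfected with multiple reporter transcription units, endogenous factor-driven transcription was scored as reporter mRNA after 24 h exposure.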

A short description of assay [12]: ATG_PPRE_CIS: Attagene CIS-FACTORIAL HepG2 Assay for human Peroxisome Proliferator-activated Response Element (PPRE) (AID 2282958). Particulars: HepG2 PPRE cis-element reporter, Attagene transcription factor profiling; actives raise or lower the signal. The essentials: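 Read-out: fluorescent reporter mRNA fragments resolved by capillary electrophoresis after RT-PCR. HepG2 cells carried transiently transfected PPRE-driven cis reporter constructs and were dosed for 24 h; gain or loss of signal fitted relative to DMSO.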

Assay [13] is described as follows: ATG_Sox_CIS: Attagene CIS-FACTORIAL HepG2 Assay for human SRY-box transcription factor (SOX) (AID 2282960). Particulars: HepG2 Attagene cis-factorial SOX reporter, mRNA; actives raise or lower the signal. The essentials: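 Read-out: fluorescent RT-PCR products of SOX1-linked reporter transcripts resolved by capillary electrophoresis, fitted bidirectionally against DMSO. Transiently transfected HepG2 cells, 24 h after chemical exposure, endogenous transcription factor activity.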

The target in assay [14] is Transcription factor Sp1 (Homo sapiens) (UniProt P08047). The assay is described as follows: ATG_Sp1_CIS: Attagene CIS-FACTORIAL HepG2 Assay for human Specificity Protein 1 (Sp1) (AID 2282961). Particulars: HepG2 Sp1 cis-reporter transcription, actives raise or lower the signal. Put shortly: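 Read-out: fluorescence of 6-FAM-labeled, HpaI-digested RT-PCR products separated by capillary electrophoresis. HepG2 cells carried transfected cis-element reporter units and were exposed to chemicals for 24 h; gain or loss of signal fitted relative to DMSO.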

A short description of assay [15]: ATG_SREBP_CIS: Attagene CIS-FACTORIAL HepG2 Assay for human Sterol Regulatory Element Binding (SREBP) (AID 2282962). The following applies: HepG2 Attagene cis-factorial SREBP reporter, mRNA; actives raise or lower the signal. The essentials:
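Endogenous factor activity is measured in HepG2 through multiplexed reporter units under cis-element control. Following a 24 h incubation, reporter transcripts are reverse-transcribed, PCR-amplified and sized by capillary electrophoresis; activity is fitted in both directions relative to DMSO.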

Assay [16] has as its target Signal transducer and activator of transcription 3 (Homo sapiens) (UniProt P40763). As to the kind of experiment: ATG_STAT3_CIS: Attagene CIS-FACTORIAL HepG2 Assay for human Signal Transducer and Activator of Transcription 3 (STAT3) (AID 2282963). Particulars: HepG2, Attagene cis-factorial STAT3 reporter transcription; actives raise or lower the signal. The essentials: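 Readout: fluorescent reporter mRNA fragments resolved by capillary electrophoresis. Setup: HepG2 transfected with MRTUs reporting endogenous transcription-factor activity, dosed 24 h. Gain or loss of signal fitted bidirectionally against DMSO control.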

A short description of assay [17]: ATG_TA_CIS: Attagene CIS-FACTORIAL HepG2 Assay for human TA Basal Promoter (AID 2282964). The following applies: HepG2 Attagene CIS-factorial TA basal promoter reporter; actives raise or lower the signal. The essentials: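 Transient MRTU transfection of HepG2 preceded 24 h compound exposure. Reporter mRNA levels were then read by RT-PCR with capillary electrophoresis, and this background-control endpoint was fitted bidirectionally to DMSO.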

A short description of assay [18]: ATG_RORE_CIS: Attagene CIS-FACTORIAL HepG2 Assay for human RAR-related Orphan Receptor Element (RORE) (AID 2282959). Particulars: HepG2 Attagene cis-factorial RORE reporter, mRNA; actives raise or lower the signal. The essentials:
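Readout: fluorescent reporter mRNA by RT-PCR plus capillary electrophoresis, 24 h after dosing transfected HepG2 cells. Endogenous transcription factor activity on a cis promoter element is measured. Gain or loss of signal fitted against DMSO.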

Sequence of Paired box protein Pax-6 (Homo sapiens) (P26367 whole entry, looked up): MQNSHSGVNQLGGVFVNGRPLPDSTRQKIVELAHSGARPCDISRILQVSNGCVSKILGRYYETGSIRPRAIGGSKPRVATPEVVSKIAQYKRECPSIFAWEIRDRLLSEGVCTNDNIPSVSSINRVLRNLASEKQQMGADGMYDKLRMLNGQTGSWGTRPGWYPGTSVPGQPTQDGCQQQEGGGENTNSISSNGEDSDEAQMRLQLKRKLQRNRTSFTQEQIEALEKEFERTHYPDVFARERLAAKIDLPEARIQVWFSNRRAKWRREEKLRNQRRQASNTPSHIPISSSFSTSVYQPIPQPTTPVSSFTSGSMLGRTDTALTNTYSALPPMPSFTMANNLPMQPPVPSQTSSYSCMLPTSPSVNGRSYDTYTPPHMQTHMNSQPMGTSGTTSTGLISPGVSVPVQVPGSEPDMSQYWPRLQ
Sequence of Heat shock factor protein 1 (Homo sapiens) (Q00613 whole entry, looked up): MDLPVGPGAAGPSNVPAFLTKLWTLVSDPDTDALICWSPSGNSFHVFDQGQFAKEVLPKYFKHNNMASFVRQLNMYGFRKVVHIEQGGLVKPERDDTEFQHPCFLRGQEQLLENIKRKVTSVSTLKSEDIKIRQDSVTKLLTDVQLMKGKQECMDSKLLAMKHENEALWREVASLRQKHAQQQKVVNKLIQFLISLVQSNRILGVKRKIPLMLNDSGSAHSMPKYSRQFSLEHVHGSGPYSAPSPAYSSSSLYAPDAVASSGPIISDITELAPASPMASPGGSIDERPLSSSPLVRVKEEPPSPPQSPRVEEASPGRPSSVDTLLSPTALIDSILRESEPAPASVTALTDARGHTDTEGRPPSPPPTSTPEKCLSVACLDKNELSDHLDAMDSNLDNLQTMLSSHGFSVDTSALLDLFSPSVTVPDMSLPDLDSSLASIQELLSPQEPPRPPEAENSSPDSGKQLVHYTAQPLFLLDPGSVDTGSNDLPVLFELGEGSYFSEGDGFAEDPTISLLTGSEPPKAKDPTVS
Sequence of Hypoxia-inducible factor 1-alpha (Homo sapiens) (Q16665 whole entry, looked up): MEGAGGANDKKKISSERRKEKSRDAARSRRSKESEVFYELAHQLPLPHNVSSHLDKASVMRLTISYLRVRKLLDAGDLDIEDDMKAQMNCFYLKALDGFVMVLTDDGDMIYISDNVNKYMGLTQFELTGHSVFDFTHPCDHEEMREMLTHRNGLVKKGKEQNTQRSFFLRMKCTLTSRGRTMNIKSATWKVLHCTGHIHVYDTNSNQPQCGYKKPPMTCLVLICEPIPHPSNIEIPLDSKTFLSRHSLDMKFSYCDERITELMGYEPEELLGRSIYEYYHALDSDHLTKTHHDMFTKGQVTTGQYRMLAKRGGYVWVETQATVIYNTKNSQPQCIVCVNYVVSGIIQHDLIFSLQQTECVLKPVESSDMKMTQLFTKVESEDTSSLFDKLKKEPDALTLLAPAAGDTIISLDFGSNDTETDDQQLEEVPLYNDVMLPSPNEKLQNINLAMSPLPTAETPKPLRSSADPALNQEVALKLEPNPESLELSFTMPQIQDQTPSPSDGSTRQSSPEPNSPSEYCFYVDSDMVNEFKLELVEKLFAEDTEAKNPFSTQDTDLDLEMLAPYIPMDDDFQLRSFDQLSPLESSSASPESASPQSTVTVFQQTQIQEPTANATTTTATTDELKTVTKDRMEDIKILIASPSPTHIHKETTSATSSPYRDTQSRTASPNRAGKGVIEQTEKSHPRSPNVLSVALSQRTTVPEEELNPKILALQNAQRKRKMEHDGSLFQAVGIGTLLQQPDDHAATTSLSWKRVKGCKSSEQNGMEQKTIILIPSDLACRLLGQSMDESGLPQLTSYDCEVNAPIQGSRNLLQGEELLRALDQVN
Sequence of Transcription factor Sp1 (Homo sapiens) (P08047 whole entry, looked up): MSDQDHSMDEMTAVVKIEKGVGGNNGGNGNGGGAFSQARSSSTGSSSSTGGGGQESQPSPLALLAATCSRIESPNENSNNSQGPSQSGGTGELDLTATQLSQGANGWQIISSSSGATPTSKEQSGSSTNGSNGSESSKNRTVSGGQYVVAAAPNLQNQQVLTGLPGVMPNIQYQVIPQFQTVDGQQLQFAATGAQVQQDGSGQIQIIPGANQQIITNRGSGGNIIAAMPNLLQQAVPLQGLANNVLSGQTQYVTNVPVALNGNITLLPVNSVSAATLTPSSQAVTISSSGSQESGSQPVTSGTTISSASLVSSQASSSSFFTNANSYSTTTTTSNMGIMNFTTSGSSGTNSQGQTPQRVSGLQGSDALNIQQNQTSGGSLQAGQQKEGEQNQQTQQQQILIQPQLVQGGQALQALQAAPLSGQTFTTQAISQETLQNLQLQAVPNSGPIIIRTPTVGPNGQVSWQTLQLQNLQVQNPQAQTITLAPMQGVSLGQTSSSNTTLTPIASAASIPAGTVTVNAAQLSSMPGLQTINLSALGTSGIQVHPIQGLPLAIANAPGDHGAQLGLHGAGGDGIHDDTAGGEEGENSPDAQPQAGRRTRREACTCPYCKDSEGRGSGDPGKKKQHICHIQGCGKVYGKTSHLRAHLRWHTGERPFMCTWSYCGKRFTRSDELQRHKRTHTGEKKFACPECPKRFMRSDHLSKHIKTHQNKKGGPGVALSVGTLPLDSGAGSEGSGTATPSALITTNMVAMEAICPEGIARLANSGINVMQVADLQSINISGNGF
Sequence of Hepatocyte nuclear factor 6 (Homo sapiens) (Q9UBC0 whole entry, looked up, the tested form may be a part): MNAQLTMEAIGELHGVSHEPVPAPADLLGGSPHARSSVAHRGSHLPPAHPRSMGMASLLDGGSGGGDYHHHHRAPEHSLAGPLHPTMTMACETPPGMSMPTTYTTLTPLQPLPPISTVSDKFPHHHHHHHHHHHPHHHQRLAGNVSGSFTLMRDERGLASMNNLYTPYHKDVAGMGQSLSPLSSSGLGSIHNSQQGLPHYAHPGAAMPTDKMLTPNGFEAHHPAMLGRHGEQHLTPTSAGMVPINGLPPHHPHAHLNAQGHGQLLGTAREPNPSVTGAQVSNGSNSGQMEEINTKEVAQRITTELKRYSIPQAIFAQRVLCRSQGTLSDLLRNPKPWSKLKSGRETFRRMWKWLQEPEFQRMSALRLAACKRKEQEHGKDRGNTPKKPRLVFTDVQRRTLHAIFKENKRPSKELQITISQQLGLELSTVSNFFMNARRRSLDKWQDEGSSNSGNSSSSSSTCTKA
Sequence of Signal transducer and activator of transcription 3 (Homo sapiens) (P40763 whole entry, looked up, the tested form may be a part): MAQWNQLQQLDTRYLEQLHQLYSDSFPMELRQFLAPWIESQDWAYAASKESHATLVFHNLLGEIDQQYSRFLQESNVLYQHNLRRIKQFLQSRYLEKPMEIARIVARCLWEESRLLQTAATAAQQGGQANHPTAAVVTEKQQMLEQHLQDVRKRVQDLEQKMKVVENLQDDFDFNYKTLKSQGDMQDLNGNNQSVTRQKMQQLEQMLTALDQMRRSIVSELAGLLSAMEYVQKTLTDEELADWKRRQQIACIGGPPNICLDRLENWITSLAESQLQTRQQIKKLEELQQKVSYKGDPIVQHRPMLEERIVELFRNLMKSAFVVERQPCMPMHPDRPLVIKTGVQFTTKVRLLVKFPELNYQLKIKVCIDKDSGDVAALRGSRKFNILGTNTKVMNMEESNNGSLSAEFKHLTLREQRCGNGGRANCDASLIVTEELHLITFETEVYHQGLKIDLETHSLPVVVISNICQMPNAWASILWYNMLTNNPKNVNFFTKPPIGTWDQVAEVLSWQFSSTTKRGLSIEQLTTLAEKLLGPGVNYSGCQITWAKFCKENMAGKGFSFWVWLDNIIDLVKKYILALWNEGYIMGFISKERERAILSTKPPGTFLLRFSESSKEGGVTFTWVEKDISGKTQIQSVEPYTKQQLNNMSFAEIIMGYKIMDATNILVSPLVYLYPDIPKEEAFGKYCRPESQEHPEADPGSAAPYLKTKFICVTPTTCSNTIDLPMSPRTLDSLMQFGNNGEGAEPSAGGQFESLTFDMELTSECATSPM

On to `Nc1ccc2c(c1)C(=O)c1ccccc1C2=O`, for which the outcome in [1], in assay [2], in assay [3], in assay [4], in assay [5] and in [6] was inactive. Also, the outcome in assay [7], in assay [8], in assay [9], in assay [10], in assay [12] and in assay [13] was inactive. Also, the outcome in assay [14], in assay [15], in assay [16] and in assay [17] was inactive. The AC50 (commonly the midpoint of the concentration-response curve, whichever way the signal moves) in assay [11] was 26.9 µM (active).
Regarding `c1cc(-c2ccncc2)ccn1`, the compound was classed as inactive in assay [1], in assay [2], in [3], in assay [4], in assay [5] and in [6]. In addition, the call in [7], in assay [8], in assay [9], in assay [10], in assay [11] and in assay [12] was inactive. Moreover, the call in [18], in assay [14], in assay [15], in [16] and in assay [17] was inactive.
With `CCNc1cccc(C)c1`, the outcome in assay [2], in assay [3], in assay [4], in assay [6], in assay [7] and in assay [8] was inactive. In addition, the result in assay [9], in assay [10], in [11], in [12], in assay [18] and in assay [13] was inactive. Also, the outcome in assay [14], in assay [15], in [16] and in assay [17] was inactive. For the same compound, in assay [5], the AC50 is 60.8 µM (active).
Consider `CCCCCCOCCO`, for which the compound was classed as inactive in [1], in [2], in assay [4], in assay [5], in assay [6] and in [7]. In addition, the call in [8], in assay [9], in assay [10], in assay [11], in assay [12] and in [14] was inactive. Further, the compound was called inactive in assay [15], in assay [16] and in assay [17].
As to `Cc1ccc(N(C)C)cc1`, the compound was classed as inactive in assay [1], in assay [2], in assay [3], in assay [4], in [5] and in assay [6]. Besides, the compound was classed as inactive in assay [8], in [9], in assay [10], in assay [12], in assay [13] and in assay [14]. Further, the call in assay [15], in [16] and in assay [17] was inactive. Also, the AC50 in [11] was 27.4 µM (active).
On to `CCCCCCC(=O)OCC`, for which the call in assay [2], in assay [3], in [4], in assay [5], in assay [6] and in [7] was inactive. The outcome in assay [8], in assay [9], in [10], in assay [12], in [18] and in assay [14] was inactive. The call in assay [15], in assay [16] and in [17] was inactive. The AC50 in assay [11] is 30.1 µM (active).
Regarding `Cc1ccc2ncccc2c1`, the compound was classed as inactive in [1], in assay [2], in [4], in assay [5], in assay [6] and in assay [7]. Further, the result in [8], in [9], in [10], in assay [11], in [12] and in assay [14] was inactive. The compound was classed as inactive in assay [15], in [16] and in assay [17].
